From PubChem
TbPYK inhibitor = blocks Trypanosoma brucei pyruvate kinase | Q57TT1 | TbPYK enzyme, Kinase-Glo Plus ATP luminescence, 45 min | Potency, µM (series often up to 76.8 µM), usual class: inhibitors | AID 624173 | hit rate 0.12% among 410,000; also: nearly all actives have a fitted effect of over 50% in size
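Enzyme and substrate buffer are dispensed first and compound is pin-transferred. ADP at 130 uM final then starts the reaction, which runs 45 min at room temperature. Detection reagent is added for 10 min before luminescence is imaged.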
LmPK inh = LmPK (Leishmania mexicana) enzyme inhibition; Q27686; hit rate 0.37% among 290,000; Potency, µM (series often up to 57.5 µM), actives largely listed as inhibitors; purified LmPK, Kinase-Glo ATP luminescence, 1 h; AID 1721
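Screened at intermediate enzyme activity to detect both inhibitors and activators: LmPK at 0.1 nM, with a 0.5 nM enzyme column as activation reference. PEP 0.5 mM, ADP 0.1 mM; ATP detected by luminescence after 1 h.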
RE007 growth inh = less growth of the S. pombe RE007 Vpr strain | S. pombe RE007 Vpr strain, BacTiter-Glo ATP luminescence, 24 h | AID 651644 | Potency, µM (top dose mostly 92.2 µM), usual class: inhibitors | hit rate 0.21% among 360,000; active = well fitted falling curve with a large enough effect; inconclusive = small, poorly fitted or top-dose-only effect; inactive = no such curve, though single readings can be large or run the other way; also: nearly all actives have a fitted effect of over 50% in size
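Fission yeast RE007 carrying one integrated HIV-1 vpr copy, seeded at OD 0.01 in PMG+AL medium with 23 nL pinned compound. Grown 24 h at 30 degrees; viability read by BacTiter-Glo luminescence after 5 min.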
FBPA Giardia inh = inhibitors of Giardia lamblia fructose-1,6-bisphosphate aldolase. A8B2U2. AID 2451. hit rate 0.71% among 290,000. purified Giardia FBPA. Potency, µM (series often up to 59.6 µM), actives largely listed as inhibitors; also: nearly all actives have a fitted effect of over 55% in size
Target sequence (A8B2U2 whole entry, looked up): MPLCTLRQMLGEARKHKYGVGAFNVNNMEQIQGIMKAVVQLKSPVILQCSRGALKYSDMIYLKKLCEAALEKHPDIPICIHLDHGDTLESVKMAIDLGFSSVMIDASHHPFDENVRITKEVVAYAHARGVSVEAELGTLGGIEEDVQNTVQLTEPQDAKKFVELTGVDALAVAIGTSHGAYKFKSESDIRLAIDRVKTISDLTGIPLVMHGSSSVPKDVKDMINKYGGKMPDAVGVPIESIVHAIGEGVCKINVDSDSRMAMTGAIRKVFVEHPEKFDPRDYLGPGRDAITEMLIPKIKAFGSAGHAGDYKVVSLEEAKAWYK
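40 nM FBPA preincubated 10 min at RT with compound (up to 57.5 uM final), then substrate plus GAPDH/TPI/NAD/arsenate coupling and diaphorase/resazurin added. Fluorescence read after 20 min at RT, 525/598 nm.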
Sm TGR block = inhibitors of Schistosoma mansoni thioredoxin glutathione reductase | purified TGR, DTNB reduction, TNB absorbance 405 nm | Potency, µM (titrated, usually from 114 µM), actives largely listed as inhibitors | hit rate 3% among 360,000 | AID 485364; also: nearly all actives have a fitted effect of over 60% in size
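Kinetic colorimetric format: TGR-catalysed, NADPH-driven DTNB reduction monitored via TNB absorbance. Enzyme dispensed at 20 nM; compound exposure 15 min at room temperature before reaction start.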
Hits are given with their value; . = inactive; ? = inconclusive; / = not tested or not shown; [ ] = another dose, or the depositor's remark. Compounds with a hit are over-represented: about 3.3% of the library has one in this group of screens. Unless noted, calls follow the shape of the dose curve; as a rule, active = well fitted curve in the direction sought with a large enough effect; inconclusive = small, poorly fitted or top-dose-only effect, or another doubt; inactive = no such curve, though single readings can be large; an effect the other way counts as inactive or inconclusive.

SMILES	TbPYK inhibitor	LmPK inh	RE007 growth inh	FBPA Giardia inh	Sm TGR block
Oc1c(C(Nc2ccccn2)c2cccnc2)cc(Cl)c2cccnc12 (stereo unspecified)	.	.	?	.	4.5µM
O=C(/C=C/c1ccccc1[N+](=O)[O-])Nc1ccccc1	.	?	.	.	.
Cc1cccc(C(=O)NC2CCN(C(=O)Nc3ccc(F)cc3)CC2)c1	.	.	.	.	40µM
O=C(O)CCn1cc(/C=C2\SC(=S)NC2=O)c(-c2ccccc2)n1	.	.	.	.	.
N#Cc1ccsc1NC(=O)CCS(=O)(=O)c1ccccc1	.	.	.	/	2.8µM
COc1ccc(Cn2c(CCC(=O)Nc3ccc(C)c(C)c3)nc3cccnc32)cc1	.	.	.	.	.
CCOC(=O)C(Cc1ccccc1)c1ccnc2ncnn12 (stereo unspecified)	.	.	.	.	.
Cc1[nH]n(-c2ccccc2)c(=O)c1C(C[N+](=O)[O-])c1ccccc1Cl (stereo unspecified)	.	.	32µM	.	.
O=C(N/N=C/c1ccc([N+](=O)[O-])o1)C(O)c1ccccc1 (stereo unspecified)	.	.	.	.	44.7µM
CN(C(=O)C=Cc1ccco1)c1ccccc1	.	/	.	/	/
COc1cccc(CCc2nnc(CCC(=O)NCCc3cccc(C)n3)o2)c1	.	.	.	.	.
Fc1ccc(NC(=S)Nc2cccnc2)c(Cl)c1	.	.	.	.	18µM
COc1cccc(C2C(C(=O)c3cc4ccccc4o3)=C(O)C(=O)N2CCN2CCOCC2)c1 (stereo unspecified)	.	.	.	.	40µM
COc1ccc(C(=O)c2ncc(C(F)(F)F)cc2Cl)cc1	.	.	.	.	.
CC1=C(C)C(=O)N(c2ccccn2)C1=O	.	.	.	.	.
CN(CC(=O)Nc1ccc(F)cc1)c1ccc(S(=O)(=O)N2CCCC2)cn1	.	.	.	.	.
Cc1ccc(S(=O)(=O)N(CC(=O)NCCSCc2ccco2)c2cc(C)ccc2C)cc1	.	/	.	/	/
Cc1ccc(S(=O)(=O)N2CCN(C(=O)/C=C/c3ccco3)CC2)cc1	.	.	.	.	50.1µM
CCn1nc(C)cc1C(=O)Sc1ccc(Cl)cc1Cl	.	.	?	.	3.5µM
Clc1cccc(Cl)c1/C=N\Nc1nccs1	.	.	.	.	.
CCCNC(=O)CS(=O)Cc1nc(-c2ccc(OC)cc2)oc1C (stereo unspecified)	.	.	.	.	50µM
CCC(O)(CC)C(=O)NN(C(=O)CCl)c1ccccc1	.	.	.	.	22µM
CCCCCC(=O)Nc1ccccc1N1CCN(c2ccccc2)CC1	.	.	.	.	.
Cc1ccc(S(=O)(=O)N(C)C(C)CCc2ccco2)cc1 (stereo unspecified)	.	/	.	/	50µM
CC(C)N(C(=O)CSc1nnc(NC(=O)c2ccco2)s1)C(C)C	.	.	.	.	.
SMILES	TbPYK inhibitor	LmPK inh	RE007 growth inh	FBPA Giardia inh	Sm TGR block
CC(=O)N1CCOc2ccc(S(=O)(=O)NCCc3cccc(C)c3)cc21	.	.	.	.	.
O=C(O)C1CCCC[C@H]1C(=O)Nc1ncc([N+](=O)[O-])s1 (stereo partly specified)	.	/	.	/	.
CCCc1nc2sc3c(SCC(=O)NCc4ccco4)ncnc3c2c2c1CCC2	.	.	.	.	15.8µM
CCOC(=O)c1c(N2C(=O)C3C4C=CC(O4)C3C2=O)sc2c1CCCC2 (stereo unspecified)	?	.	?	.	3.2µM
Cc1ccc(C(=O)NCCN2CCNC2=O)cc1	.	.	.	.	.
COc1cc(NC(=S)Nc2cccnc2)cc(OC)c1OC	.	.	.	.	32µM
CN(C)S(=O)(=O)c1cccc(NC(=S)N/N=C/c2ccc(O)c(O)c2O)c1	10µM	.	.	15.8µM	10µM
COc1ccccc1OCc1ccc(C(=O)NCc2ccco2)o1	.	.	.	.	40µM
CCOc1ccccc1NC(=O)CSc1cn(CC(=O)N2CCCCCC2)c2ccccc12	.	/	/	/	.
Nn1c(=S)[nH]nc(Cc2ccc(O)cc2)c1=O	.	.	.	?	.
O=C(c1ccco1)N1CCN(C(=S)Nc2cccc([N+](=O)[O-])c2)CC1	.	.	.	.	.
COC(=O)c1ccc(CSc2ccc3nnc(-c4cccnc4)n3n2)o1	/	.	/	.	40µM
CCn1c(C)nc2cc(C(=O)N/N=C/c3cccc(OC)c3O)ccc21	.	.	.	.	/
C=CCN1CN(CCc2ccccc2)CNC1=S	.	.	.	.	.
O=C(/C=C/c1ccco1)NC(=S)Nc1ccccc1N1CCCC1	.	.	.	.	/
